Rows were chosen to be rich in hits. Some 2.1% of all compounds tested hit in one or more screens of this group.
TDP43 rescue: TDP-43 toxicity inhibition in yeast; AID 652104; TDP-43 expressing yeast growth rescue, BacTiter-Glo, 24 h; Potency, µM (top dose mostly 46.1 µM), for inactives: at the highest dose growth rescue (activation), usual class: activators; actives 1.8% (n = 410,000); also: % of control where 0% means no effect; nearly all actives have a fitted effect of over 50% in size
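Galactose-induced TDP-43 yeast, OD600=0.02, compound pinned; 24 hr, 30 deg C; BacTiter-Glo luminescence for growth. Inhibitors of TDP-43 toxicity read as activators.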
Abeta rescue: compounds reversing amyloid beta toxicity in yeast | yeast expressing A-beta42, growth rescue, OD600, 48 h; response scale: 0% DMSO, 100% iron-clioquinol control | Potency, µM (highest dose often 46.1 µM), actives largely listed as activators | actives 0.063% (n = 410,000); also: nearly all actives have a fitted effect of over 55% in size
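Yeast A-beta toxicity model in growth medium with pinned compounds, 48 h at 30 C; growth read as absorbance at 600 nm. Normalized to FeCl3/clioquinol equimolar mix (positive) and DMSO (negative).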
FUS yeast rescue: suppressors of FUS proteinopathy in yeast; Potency, µM (top dose mostly 76.6 µM), usual class: activators; actives 0.24% (n = 390,000); AID 1347120; S. cerevisiae FUS-expressing, growth rescue, OD600, 24 h;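 also: plate controls were DMSO vehicle for no effect and reference control for full effect; nearly all actives have a fitted effect of over 55% in size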
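Galactose (2%) drives FUS expression in yeast precultured in raffinose; seeding density OD 0.005. Test compounds incubated 24hr at 30C and 99% humidity before absorbance at 600 nm was measured.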
aSyn yeast inh: alpha-synuclein toxicity inhibition in yeast. Yeast expressing alpha-synuclein, growth rescue, BacTiter-Glo, 24 h. Potency, µM (titrated, usually from 46.1 µM), without a hit: at the highest dose growth rescue (activation), most hits filed as activators. actives 0.14% (n = 370,000); also: % of control where 0% means no effect; nearly all actives have a fitted effect of over 65% in size
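Galactose-induced alpha-syn yeast (OD600=0.02, raffinose-pregrown) + pinned cpd, 24 hr, 30 deg C; growth by BacTiter-Glo luminescence. Growth restoration scores as activation.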
PTAP TSG101 blk: blocks PTAP/TSG101 interaction to inhibit HIV-1 budding; Fluorescence polarization, FITC-PTAP peptide / Tsg101 binding; Potency, µM (highest dose often 115 µM), without a hit: at the highest dose activity change, negative = inhibition, usual class: inhibitors; 340,000 tested, under 10 active; active = well fitted inhibition curve with a large enough effect in the main read-out, with a control signal flat, not every such curve was filed as active; inconclusive = small, poorly fitted or top-dose-only effect, or effect the other way, or a change in a side signal; inactive = no such curve, though single readings can be large or run the other way; also: % of control where 0% means no effect
Target sequence (Q99816 whole entry, looked up): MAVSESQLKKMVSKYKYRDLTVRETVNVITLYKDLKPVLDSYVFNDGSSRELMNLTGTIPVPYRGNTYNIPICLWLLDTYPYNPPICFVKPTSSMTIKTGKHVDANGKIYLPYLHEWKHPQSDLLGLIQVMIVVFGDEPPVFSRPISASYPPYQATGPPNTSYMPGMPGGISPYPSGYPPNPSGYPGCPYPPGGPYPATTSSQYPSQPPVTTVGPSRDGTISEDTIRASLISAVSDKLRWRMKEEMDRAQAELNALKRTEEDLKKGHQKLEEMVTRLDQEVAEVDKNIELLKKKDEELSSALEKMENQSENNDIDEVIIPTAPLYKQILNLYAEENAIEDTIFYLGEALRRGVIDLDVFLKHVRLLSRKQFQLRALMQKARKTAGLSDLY
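Compounds were pin-transferred onto Tsg101 binding domain (10 uM final) in HEPES pH 7.5 buffer, then FITC-PTAP peptide was added at 50 nM final. After 20 min at RT, polarization reported peptide displacement across a qHTS concentration series.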
Active calls of the source: *; i = inactive; ? = inconclusive; · = no result given; ! = repeats disagree. Unless noted, calls follow the shape of the dose curve; as a rule, active = well fitted curve in the direction sought with a large enough effect; inconclusive = small, poorly fitted or top-dose-only effect, or another doubt; inactive = no such curve, though single readings can be large; an effect the other way counts as inactive or inconclusive. Potency is read from the fitted curve at half-maximal effect.

SMILES	TDP43 rescue	Abeta rescue	FUS yeast rescue	aSyn yeast inh	PTAP TSG101 blk
Cc1cccc(OCC(=O)NCc2ccc3c(c2)CCN3C(=O)c2ccccc2)c1	25.1µM*	i	?	·	·
Cn1c(=O)c2cc(NC(=O)CCc3ccc4c(c3)OCO4)ccc2n1Cc1ccc(F)cc1	24.8%	i	i	-1.5%	·
COc1cccc(C(=O)CC2(O)C(=O)N(Cc3ccccc3)c3ccccc32)c1 (configuration not stated)	26.4%	i	i	·	·
O=C(COC(=O)c1cc([N+](=O)[O-])ccc1N1CCOCC1)c1ccccc1	20µM*	i	i	5.2%	-0.8%
O=C(Nc1ccc(S(=O)(=O)N(Cc2ccccc2)c2ccccc2)cc1)c1ccc([N+](=O)[O-])cc1	10.4%	i	i	·	·
O=C(OCc1ccccc1Cl)c1cc([N+](=O)[O-])ccc1N1CCOCC1	20µM*	i	i	19.1%	1.1%
Cc1ccc(CNC(=O)c2ccc(N3CCC4(CC3)CC(c3cccc(Br)c3)=NO4)c(NC(=O)c3ccc(Br)cc3)c2)cc1	12.8%	i	i	?	4.8%
CC(C)c1ccc(N(C)C(=O)Cc2c(C(=O)O)n(C)c3ccccc23)cc1	28.2µM*	i	i	9.9%	-6.0%
N#CC(CC(=O)c1ccc(F)cc1)c1ccc2c(c1)OCO2 (configuration not stated)	11.2µM*	i	i	11.3%	-1.5%
O=C(COc1ccc(Cl)cc1)NCCc1csc(-c2ccc(F)cc2)n1	11.2%	i	i	·	·
O=C(COC(=O)c1cnccn1)Nc1ccccc1-c1ccccc1	19.0%	i	·	6.1%	0.7%
Cc1cccc(-c2nc(CS(=O)CC(=O)NC3CCCC3)c(C)o2)c1 (configuration not stated)	?	i	i	5.62µM*	-1.7%
Cc1ccccc1C1C(C#N)=C2N=C(N)c3c(sc4c3CCCCC4)N2C2=C1C(=O)CC(C)(C)C2 (configuration not stated)	8.8%	i	28.2µM*	0.7%	-2.7%
Cc1ccc(C)c(NC(=S)NNc2ccc(F)cc2F)c1	12.6µM*	?	?	-2.9%	-2.2%
COc1ccccc1C(=O)Nc1cccc2cccnc12	3.16µM*	i	i	8.6%	-7.0%
COc1ccccc1NS(=O)(=O)c1ccc(OC)c(OC)c1	19.0%	i	i	-0.3%	-5.9%
O=C(c1cccc(F)c1)N1CCN(c2cccc(C(F)(F)F)c2)CC1	14.1µM*	i	i	12.3%	-4.2%
CC1CCCCC1Nc1nc2ccc(Cl)cc2n2cnnc12 (configuration not stated)	12.6µM*	i	i	9.9%	0.9%
Cc1cc(C)c(S(=O)(=O)NCCn2ccc3ccccc32)c(C)c1	12.6µM*	?	i	?	-4.2%
CC(C)Cc1nc(N2CCN(C(=O)c3ccccc3)CC2)c(C#N)c2c1CCC2	25.1µM*	i	?	2.7%	-0.2%
COC(=O)N/N=C/c1cc(Br)ccc1O	-4.7%	i	i	3.3%	-2.0%
Cc1cc2cc(C(c3nnnn3Cc3ccco3)N3CCc4ccccc4C3)c(=O)[nH]c2cc1C (configuration not stated)	-16.7%	i	14.1µM*	2.7%	1.8%
COc1ccc(Nc2ncnc3c2nc2n3CCCCC2)cc1	?	i	i	·	·
CCOC(=O)c1ccc(NS(=O)(=O)c2ccc(Br)s2)cc1	17.8µM*	i	i	·	·
CCOC(=O)CSC1=NC(=O)/C(=C\c2ccc(OC(C)=O)cc2)S1	-22.2%	i	i	-9.4%	-1.0%
SMILES	TDP43 rescue	Abeta rescue	FUS yeast rescue	aSyn yeast inh	PTAP TSG101 blk
CCN(CC)S(=O)(=O)c1ccc(Cl)c(NC(=O)COC(=O)c2ccc(O)cc2)c1	2.8%	i	i	-1.7%	-6.7%
CC1=C(C(=O)N(C(C)C)C(C)C)CC(CC(=O)NC2CCCC2)C(=O)N1Cc1ccc(F)cc1 (configuration not stated)	14.2%	i	i	2.9%	·
COC1=C(OC)C(=O)c2ccccc2C1=O	·	·	·	10.5%	·
Cc1coc2cc3oc(=O)c(CCC(=O)N4CCCCC4)c(C)c3cc12	22.4µM*	i	i	·	·
Cc1nc(-c2ccc(F)cc2)sc1CCNC(=O)c1ccc(OC(C)C)cc1	15.8µM*	i	i	·	·
Cc1cccc(CNC(=O)Cc2ccc(NC(=O)N3CCCCc4ccccc43)cc2)c1	?	i	?	·	·
c1ccc(Sc2ncnc3ccccc23)cc1	12.6µM*	i	i	8.9%	-1.4%
CCCCc1ccc(NC(=O)N[C@@H](C)C(=O)O)cc1	1.0%	i	i	-8.3%	-3.3%
COc1ccccc1NS(=O)(=O)c1ccc2ccccc2c1	20µM*	i	i	26.0%	-5.3%
CC(C)(C)OC(=O)NCc1cc2c(cc1/C=C/S(=O)(=O)NCc1ccc(F)cc1)OCO2	·	·	i	·	·
Cc1cc(C)c(S(=O)(=O)Nc2ccc(-c3ccc(N4CCCCCC4)nn3)cc2)c(C)c1	6.5%	i	i	·	·
Nc1nnc(-c2ccc(Cl)cc2Cl)s1	11.2µM*	i	i	14.6%	0.5%
CC1(C(=O)Nc2ccccc2F)CCN1C(=O)Cc1cc(F)ccc1F (configuration not stated)	7.08µM*	i	i	6.7%	·
COC(=O)CSc1cnc2ccccc2n1	0.0%	i	i	-9.7%	0.8%
CC(=O)Nc1cccc(C(=O)OCC(=O)NC(=O)Cc2ccccc2)c1	-2.0%	i	i	1.3%	1.0%
O=C(NC1CCCC1)c1cnn2c1NC(=C1CC1)C=C2C(F)F	·	·	·	3.5%	·
Cc1ccc(NC(=O)COC(=O)c2ccccc2OCC(=O)N(C)C)cc1	·	·	·	10.0%	·
COc1ccc(C(=S)N2CCOCC2)cc1OC(=O)c1ccc([N+](=O)[O-])cc1[N+](=O)[O-]	22.4µM*	i	i	6.6%	-1.6%
CCCNc1nc(Nc2ccc(C)c(Cl)c2)c2cnn(C)c2n1	?	i	i	0.9%	-1.8%

Source: PubChem BioAssay
